Structures are written as SMILES. Records with an inconclusive call do not appear. A call without a number means that no potency is given here. A number with no mark means an inactive call. Active and inactive are the calls of the source. Calls follow the shape of the dose curve; as a rule, active = well fitted cell-killing curve with a large enough effect in the repeat runs; inconclusive = weak or mixed curves; inactive = flat fitted curve, though single readings scatter.
Potency is read from the fitted curve at half-maximal effect.

The assay in a line: qHTS assay to identify small molecule antagonists of the estrogen related receptor (ERR) signaling pathway from Tox21 library - cell viability counter screen (AID 1224834). Also: nearly all actives have a fitted effect of over 30% in size. The note with it: ERR reporter cells viability, CellTiter-Fluor, 17.5 h; series mostly up to 92.4 µM. From the text: National Center for Advancing Translational Sciences [NCATS]
NIH Chemical Genomics Center [NCGC]
U.S. Environmental Protection Agency [EPA]
National Institutes of Environmental Health Sciences [NIEHS]
National Toxicology Program [NTP]
U.S. Food and Drug Administration [FDA]
Estrogen related receptors (ERRs), the first orphan nuclear receptors discovered, play an important role in the control of cellular energy metabolism. ERRs are required for high-energy production in response to the environmental challenges. ERR-alpha was also identified as an adverse marker for breast cancer progression; ERR-alpha-positive tumors have a poor prognosis. To screen and to identify environmental compounds that perturb the ERR signaling pathways could provide valuable information for potential therapeutic or preventive measures in the treatment of metabolic disease. To differentiate true ERR antagonists or agonist from cytotoxic substances, the assay is multiplexed with cell viability assay.
Tox21 Assay Protocol Summary:
The ERR cells were dispensed at 2,000 cells/5 ul/well in 1536-well white plates using a Multidrop dispenser. After the assay plates were incubated at a 37 C/5% CO2 incubator for 6 hours, 23 nL of compounds dissolved in DMSO, positive and negative controls or DMSO only was transferred to the assay plate by a pin tool. The plates were incubated at 37 C for 17.5 hours. 1 ul/well of CellTiter-Fluor reagent was added into the assay plates using a Flying Reagent Dispenser. After 30-minute incubation at 37 C/5% CO2, the fluorescence intensity in the plates was measured using a ViewLux plate reader.
As for `CC1(C)S[C@@H]2[C@H](NC(=O)C(C(=O)O)c3ccccc3)C(=O)N2[C@H]1C(=O)O` (stereo not given in full), the Potency result is “inactive”. Same read-out and setting: with `CCC/C=C/CO` the entry was “inactive”; with `Clc1cccc(-c2cc(Cl)cc(Cl)c2)c1`, “inactive”; with `FC(F)(F)C(F)(F)C(F)(F)C(F)(F)C(F)(F)C(F)(F)C(F)(F)C(F)(F)Br`, “inactive”.

As to `CN(C)CC[C@@H](c1ccc(Cl)cc1)c1ccccn1`, the Potency result is “inactive”. Same read-out and setting: with `OC[C@H]1O[C@@H](O[C@H]2[C@H](O)[C@@H](O)[C@H](O)O[C@@H]2CO)[C@H](O)[C@@H](O)[C@H]1O` the entry was “inactive”; with `O=C(O)[C@@H]1CSCN1`, “inactive”; with `CC(=O)Oc1cc(C(C)C)c(OCCN(C)C)cc1C`, “inactive”. For `CCCCCCCCCC/C=C/C#N`, the Potency entry was “inactive”. With `CN1[C@@H]2CC[C@H]1CC(OC(=O)c1c[nH]c3ccccc13)C2` (stereo not given in full), the Potency entry is “inactive”. Same read-out and setting: with `CCCCNc1cc(C(=O)O)cc(S(N)(=O)=O)c1Oc1ccccc1` the entry was “inactive”. The same measure, in the same setting: then `CCc1nnc(NS(=O)(=O)c2ccc(N)cc2)s1`, with “inactive”; and `C[C@@H](N)C(=O)O`, with “inactive”.

Regarding `NNS(=O)(=O)c1ccc(Oc2ccc(S(=O)(=O)NN)cc2)cc1`, the Potency result was “inactive”.

As to `C=O`, the Potency entry was “inactive”. Same read-out and setting: with `CC(C)OC(C)C` the entry was “inactive”.

Consider `O=C(O)c1ccccc1Nc1cc(Cl)ccc1C(=O)O`, for which the viability change, negative = cytotoxic is -1.64% [at 19 µM]. As to `ICCc1ccccc1`, the Potency entry is “inactive”. As for `CCCNC(C)C(=O)Nc1c(C)csc1C(=O)OC` (stereo not given), the Potency entry was “inactive”.

As to `OCC(CBr)(CBr)CBr`, the Potency result is “inactive”. On the same count and under the same terms, with `NC1=NCC2c3ccccc3Cc3ccccc3N12` (stereo not given) the entry was “inactive”. On the same count and under the same terms, then `CCNCCO`, with “inactive”. Take `NC/C=C/C(=O)O`: the Potency result is “inactive”. On the same count and under the same terms, then `CCCCCCC`, with “inactive”. In the case of `NC(Cc1ccc(F)cc1)C(=O)O` (stereo not given), the viability change, negative = cytotoxic is 0.439% [at 8.39 µM]. With `O=C(CCCl)NCc1ccccc1`, the Potency result is “inactive”. Same read-out and setting: with `NC(=O)Cc1cccc(C(=O)c2ccccc2)c1N` the entry was “inactive”; with `CN1CCN(c2c(F)cc3c(=O)c(C(=O)O)cn(CCF)c3c2F)CC1`, “inactive”; with `C=C(C)C(=O)OCCOP(=O)(O)O`, “inactive”.

As for `CCC(=O)c1ccc2c(c1)N(CCCN(C)C)c1ccccc1S2`, the Potency was 26.6 µM (active).

As to `CCC(=O)Nc1ccc(O)cc1`, the Potency entry is “inactive”.

Turning to `OCCN1CCN(CCO)CC1`, the Potency result was “inactive”. Still for that read-out and setting: with `CC(Oc1c(Cl)cccc1Cl)C1=NCCN1` (stereo not given) the entry was “inactive”; with `CCCCCCCCc1ccc(S(=O)(=O)O)cc1`, “inactive”. `CCOc1ccc(OCC)c(Cl)c1`: the Potency result is “inactive”. For `NCCCN1CCN(CCCN)CC1`, the Potency result is “inactive”. Turning to `Cc1nc(-c2ccccn2)ncc1C(=O)Nn1cc(C)c2cc(F)ccc21`, the Potency result was “inactive”. Still for that read-out and setting: with `CC(=O)OC(C)OC(C)=O` the entry was “inactive”; with `O=C(O)[C@@H](O)[C@H](O)[C@H](O)[C@@H](O)C(=O)O`, “inactive”; with `CC/C=C\CCOC(=O)CCCCC`, “inactive”.

The record behind these values is PubChem BioAssay (Tox21).
